Screening results: PubChem BioAssay, Sanford-Burnham Center for Chemical Genomics
Only some compounds are listed: those with a hit (about 28% of all), similar ones and a draw of the others.
CYP2C19 inhib: human CYP2C19 inhibition; CYP2C19 Supersomes, luciferin-H EGE luminescence, 30 min; inhibition, % at 5 µM; hit rate 21% among 96,000; AID 778;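 active = CYP2C19 inhibition above a set limit at 5 µM in the primary screen, cut at about 50% in these data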;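 also: plate controls were negative control wells for no effect and 2.5 mM tranylcypromine positive control for full effect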
CYP2C19 activ: cytochrome P450 2C19 (human) activation. recombinant CYP2C19, luciferin-H EGE luminescence; hits give high values; 0 = fully inhibited enzyme, 1 = untreated enzyme. 96,000 tested, under 10 active. P33261. activation factor at 5 µM;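 active = activation factor of at least 2 at 5 µM in the primary screen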;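 also: 0 = wells with 2.5 mM tranylcypromine and 1 = vehicle-only wells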
CYP2C9 inhib: human CYP2C9 inhibition. hit rate 20% among 96,000. P11712. CYP2C9 Supersomes, luciferin-H conversion, luminescence. inhibition, % at 5 µM;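 active = blocking of liver enzyme CYP2C9 beyond about 50% at 5 µM, limit read from the data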
Target sequence (P11712 whole entry, looked up): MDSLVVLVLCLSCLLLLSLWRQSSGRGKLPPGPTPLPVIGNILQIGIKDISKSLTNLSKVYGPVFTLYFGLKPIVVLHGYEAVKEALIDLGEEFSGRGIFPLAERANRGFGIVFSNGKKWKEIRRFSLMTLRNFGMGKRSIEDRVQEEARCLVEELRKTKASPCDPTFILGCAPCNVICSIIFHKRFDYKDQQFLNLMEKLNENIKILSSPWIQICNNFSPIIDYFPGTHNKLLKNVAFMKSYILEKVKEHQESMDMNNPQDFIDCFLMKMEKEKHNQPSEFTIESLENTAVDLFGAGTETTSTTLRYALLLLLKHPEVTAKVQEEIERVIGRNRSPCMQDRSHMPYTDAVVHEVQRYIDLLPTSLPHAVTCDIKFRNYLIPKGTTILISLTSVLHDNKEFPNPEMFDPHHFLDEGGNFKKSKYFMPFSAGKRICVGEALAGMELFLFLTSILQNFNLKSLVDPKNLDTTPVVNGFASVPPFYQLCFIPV
CD11b adhes enh: enhancers of human CD11b/CD18 binding to fibrinogen; P05107+P11215; AID 1499; K562 CD11b/CD18 adhesion to fibrinogen, ATPlite luminescence; hit rate 0.07% among 93,000; activation, % at 10 µM;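 active = 10 µM primary screen giving 50% or more activity, confirmed by 40% or more on retest at that dose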
CYP2C9 activ: activators of human CYP2C9; P11712; recombinant CYP2C9, luciferin-H conversion, luminescence; hits give high values; factor 1 = untreated enzyme, 0 = blocked; activation factor at 5 µM; hit rate 1.4% among 96,000;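 active = activation factor of 2 or more for CYP2C9 at a 5 µM dose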;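 also: 0 = sulfaphenazole-blocked wells and 1 = vehicle-only wells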
Mac1 fbg inh: CD11b/CD18-fibrinogen binding inhibition | P05107+P11215 | K562 CD11b/CD18 adhesion to fibrinogen, ATPlite luminescence; Mn2+ added to activate the integrin | inhibition, % at 10 µM | hit rate 0.54% among 93,000;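 active = primary inhibition of 50% or more at 10 µM, then 40% or more on retest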
* = called active by the depositor; nt = no result given.

SMILES | CYP2C19 inhib | CYP2C19 activ | CYP2C9 inhib | CD11b adhes enh | CYP2C9 activ | Mac1 fbg inh
O=C(c1n[nH]c2ccccc12)N1CCN(S(=O)(=O)c2ccc3ccccc3c2)CC1 | 22 | 0.8 | 56* | 0 | 0.4 | 11
Cc1noc(C)c1CSc1nc2ccccc2[nH]1 | 37 | 0.6 | 26 | 1 | 0.7 | -23
CCC(C)NC(=O)Cn1c(=O)n(CCCCC(=O)NCc2ccco2)c(=O)c2ccccc21 (stereo unspecified) | 21 | 0.8 | 27 | 0 | 0.7 | -7
CCOC(=O)C1CCN(C(=O)CS(=O)Cc2nc(-c3ccc(C)cc3)oc2C)CC1 (stereo unspecified) | 40 | 0.6 | 67* | 0 | 0.3 | -4
COC(=O)CCC(=O)Nc1ccc(S(=O)(=O)N2CCCCCC2)cc1 | 22 | 0.8 | 43 | 10 | 0.6 | -47
CCCCn1nnnc1NCc1ccc(N(CC)CC)cc1 | 74* | 0.3 | 50 | -1 | 0.5 | -4
COC(=O)c1cccc(NC(=O)CCCOc2ccccc2)c1 | 80* | 0.2 | 59* | nt | 0.4 | nt
O=C(c1ccccc1)c1cn[nH]c1-c1ccccc1O | 26 | 0.7 | 21 | -3 | 0.8 | -2
CN(C)CCN1C(=O)C(=O)/C(=C(/O)c2ccc(OCc3ccccc3)cc2)C1c1ccncc1 (stereo unspecified) | 9 | 0.9 | -5 | -2 | 1 | 3
Cc1ccc2c3c1C1(C(=O)N3C(C)(C)CC2C)C(C#N)=C(N)Oc2cc(O)ccc21 (stereo unspecified) | 70* | 0.3 | 89* | 4 | 0.1 | 2
CCCc1ccc(OCc2ccc(C(=O)O)o2)c(OC)c1 | -2 | 1 | -12 | -6 | 1.1 | -1
COC(=O)c1ccccc1Sc1c(/C=N/OC(=O)c2ccccc2)c(C(F)(F)F)nn1C | 39 | 0.6 | 91* | -5 | 0.1 | -11
Cc1cccc(NC(=O)C2(C)CC3c4ccccc4C2c2ccccc23)c1 (stereo unspecified) | -2 | 1 | 14 | nt | 0.9 | nt
Cc1ccc(C=NCc2ccncc2)c(O)c1 | 76* | 0.2 | 72* | -5 | 0.3 | 15
OC1(c2cccc(F)c2)CCN(Cc2ccncc2)CC1 | 65* | 0.3 | 2 | -3 | 1 | -12
COCC(=O)Nc1nc(-c2ccccc2)c(C)s1 | 52* | 0.5 | 18 | 0 | 0.8 | -6
COc1ccccc1C1C(C(=O)c2cc3ccccc3o2)=C(O)C(=O)N1CCN1CCOCC1 (stereo unspecified) | -16 | 1.2 | -20 | -2 | 1.2 | -26
COc1ccc(NC(=O)CSc2c(C)n[nH]c2C)cc1 | 1 | 1 | 8 | -1 | 0.9 | -1
COc1ccc(/C=N/NC(=O)c2cc(-c3ccc4c(c3)OCO4)n[nH]2)cc1OC | nt | nt | nt | 10 | nt | 13
COc1ccc(OCC(O)Cn2c(=N)n(CCN3CCCCC3)c3ccccc32)cc1 (stereo unspecified) | -2 | 1 | 3 | -3 | 1 | 19
O=C(CSc1ccc2c(c1)OCCO2)NC(=O)NC1CCCC1 | 94* | 0.1 | 72* | 9 | 0.3 | 25
Cc1ccc(C(C(=O)NC2CCCCC2)N(C(=O)Cc2c[nH]c3ccccc23)c2ccccc2)o1 (stereo unspecified) | 45 | 0.6 | 66* | nt | 0.3 | nt
CC1(C)NC(=O)N(CCCOc2ccc(Br)cc2Cl)C1=O | 92* | 0.1 | 51* | -6 | 0.5 | -13
O=C(CCCCCN1C(=O)CCC1=O)Nc1ccc(Cl)c(C(F)(F)F)c1 | 69* | 0.3 | 30 | -2 | 0.7 | 5
N#Cc1c(Nc2ccccc2)c(/C=N/N=C/c2ccccc2)c[nH]c1=O | nt | nt | nt | 2 | nt | -2
SMILES | CYP2C19 inhib | CYP2C19 activ | CYP2C9 inhib | CD11b adhes enh | CYP2C9 activ | Mac1 fbg inh
O=C(Nc1cccc(O)c1)c1noc2c1CCCCC2 | 70* | 0.3 | 33 | -4 | 0.7 | 20
O=C(Nn1cnnc1)c1cc2c(s1)CCCCC2 | 72* | 0.3 | 16 | -2 | 0.8 | 11
C=CCN1C(=O)C(O)(CC(=O)c2ccccc2)c2ccccc21 (stereo unspecified) | 75* | 0.3 | 38 | -5 | 0.6 | -10
Cc1ccc2cc(CN(Cc3ccccc3)Cc3nnnn3C3CCCC3)c(=O)[nH]c2c1 | 87* | 0.1 | 82* | 11 | 0.2 | 13
CCOCc1nc(C)c(Cl)c(NS(=O)(=O)c2ccc(N)cc2)n1 | -4 | 1 | 24 | 1 | 0.8 | -16
CCn1c(=O)cc(SCC(=O)NCCCN2CCN(c3ccc(F)cc3)CC2)c2ccccc21 | 29 | 0.7 | -28 | 4 | 1.3 | -4
O=C(Cn1ncc2c3ccccc3n(Cc3ccccc3)c2c1=O)N1CCN(c2ncccn2)CC1 | 98* | 0 | 77* | 10 | 0.2 | 14
FC(F)(F)c1nc2ccccc2nc1N/N=C/c1c(Cl)cccc1Cl | 44 | 0.6 | 22 | -2 | 0.8 | -6
CC1CCCCN1c1ncnc2ccccc12 (stereo unspecified) | 12 | 0.9 | 5 | -4 | 0.9 | 69*
O=C(CN1C(=O)c2cccc3cccc1c23)NCC1CCCO1 (stereo unspecified) | 0 | 1 | -253 | -1 | 3.5* | 5
COc1ccc(/C=C/C(=O)OC(C)CN2CCOCC2)cc1 (stereo unspecified) | -4 | 1 | 14 | 1 | 0.9 | 6
CCn1cc(Br)c(C(=O)Nc2cccc(SC)c2)n1 | 81* | 0.2 | 38 | -3 | 0.6 | 0
Cn1ncc2c1ncn1nc(CCc3ccccc3)nc21 | 36 | 0.6 | 1 | 7 | 1 | -2
N#C/C(=C/c1ccccc1[N+](=O)[O-])c1nnc2n1CCCCC2 | nt | nt | nt | -1 | nt | -4
O=C(Cc1ccc(F)cc1)c1ccc(O)cc1O | 53* | 0.5 | 38 | -2 | 0.6 | 8
COC(=O)C1=C(C)NC(=O)/C1=C\c1cc(C)n(-c2cc(C)cc(C)c2)c1C | 82* | 0.2 | 92* | -1 | 0.1 | 4
CCCCNC(=O)OCCNC(=O)NC | 3 | 1 | 5 | 7 | 1 | 1
CCOc1ccc(N(CC(=O)Nc2cccc(Cl)c2)S(=O)(=O)c2c(C)noc2C)cc1 | 26 | 0.7 | 36 | -1 | 0.6 | -7
O=C(NC(=S)Nn1cnc2c(cnn2-c2ccccc2)c1=O)c1ccccc1 | nt | nt | nt | 6 | nt | 9
Cc1ccc2nsnc2c1S(=O)(=O)NCCc1c(C)[nH]c2ccc(F)cc12 | 78* | 0.2 | 33 | 4 | 0.7 | 2
CNC(=O)CN1C(=O)c2cccc3cccc1c23 | -4 | 1 | -20 | -2 | 1.2 | 24
CN(C)CCSc1nc(N)c2c3c(sc2n1)CN(C)CC3 | 13 | 0.9 | 8 | -2 | 0.9 | -28
CCC(C)(C)n1nnnc1C(c1cccnc1)N1CCN(c2cccc(C(F)(F)F)c2)CC1 (stereo unspecified) | 80* | 0.2 | 58* | nt | 0.4 | nt
CC1(C)CC2CC(C)(CN2C(=O)C23CCC(C)(C(=O)O2)C3(C)C)C1 (stereo unspecified) | 28 | 0.7 | 18 | -1 | 0.8 | -2
